Compound activity: PubChem BioAssay, National Center for Advancing Translational Sciences (NCATS)
TRPML1 agonist: agonists of human TRPML1 channel. activation, % (no concentration beside the values). hit rate 0.12% among 410,000. Q9GZU1. AID 624414. TRPML1-expressing cells, Ca2+ dye fluorescence, FDSS; in the data active = activation above about 50%; inconclusive = mostly about 30% to 49%
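In this qHTS format, compounds were pin-transferred onto Ca8-dye-loaded TRPML1-DL cells induced with Tet overnight, and intracellular Ca2+ fluorescence was recorded kinetically for 110 s after a 10 s baseline. A subsequent 4uM final 54-4 (EC80) addition followed by a second 110 s read served as the antagonist phase.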
DRD3 antagonist: D3 dopamine receptor (human) antagonism | D3R cells, DiscoveRx beta-arrestin luminescence, antagonist mode; stronger effect = lower value | max response, negative = inhibition, % | hit rate 2.5% among 360,000 | AID 652054; in the data active = max response below about -50%; inconclusive = no clear call, values can overlap the other calls
Target sequence (P35462 whole entry, looked up): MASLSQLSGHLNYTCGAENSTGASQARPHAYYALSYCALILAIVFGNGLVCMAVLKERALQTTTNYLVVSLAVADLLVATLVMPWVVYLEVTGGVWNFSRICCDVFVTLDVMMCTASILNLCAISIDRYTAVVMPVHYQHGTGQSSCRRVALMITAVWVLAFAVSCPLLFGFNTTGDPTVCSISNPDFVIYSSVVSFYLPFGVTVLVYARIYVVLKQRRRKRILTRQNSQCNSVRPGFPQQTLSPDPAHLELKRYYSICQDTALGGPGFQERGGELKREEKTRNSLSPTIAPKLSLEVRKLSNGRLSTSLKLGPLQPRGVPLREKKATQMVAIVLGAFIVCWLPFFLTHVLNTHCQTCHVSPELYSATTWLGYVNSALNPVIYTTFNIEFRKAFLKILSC
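Cells plated overnight at 1500 cells/well, then exposed to library compounds with dopamine controls for 90 minutes at 37 degrees C. DiscoveRx reagent added for 30–60 minutes at room temperature; luminescence read, quantitative HTS format.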
D3 ag: D3 dopamine receptor (human) agonism; hit rate 0.58% among 410,000; D3R DiscoveRx beta-arrestin cells, luminescence, 90 min; max activation, %; AID 652048; P35462; in the data active = max activation above about 30%
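Agonist mode: compounds and dopamine controls were applied to plated cells for 90 min at 37 degrees C after an overnight attachment at 1500 cells/well. Luminescent read-out followed 30 - 60 minutes at room temperature with DiscoveRx detection reagent.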
TRPML1 blocker: human mucolipin-1 channel inhibition; TRPML1-inducible cells, Ca2+ dye fluorescence, FDSS; stronger effect = lower value; inhibition of EC80 agonist-evoked calcium signal; activity change, negative = inhibition, % (test concentration not listed); hit rate 0.02% among 390,000; AID 624415; in the data active = activity change below about -50%; inconclusive = between about -30% and that limit;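 also: stimulus is agonist 54-4 at its EC80 concentration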
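Calcium fluorescence in TRPML1-DL cells induced overnight with Tet: a 110 s read after compound pin addition, then a 110 s antagonist read after challenge with 54-4 at 4 uM final (EC80).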
Hits are given with their value; – = inactive; ? = inconclusive; · = no result given; ! = not active in a repeat. Most compounds without a hit are left out; they make up all but 2.9% or so of the library.

SMILES	TRPML1 agonist	DRD3 antagonist	D3 ag	TRPML1 blocker
Cc1cccc(C)c1NC(=O)N1CCC(n2c(=O)[nH]c3ccccc32)CC1	–	–	–	–
COc1cc(N(C)C)c(OC)cc1/C=C1\C=Cc2ccccc21	–	·	·	·
Cc1cc(C)c(NC(=O)c2cc3c(=O)n4ccccc4nc3n2C)c(C)c1	–	·	–	–
Cc1[nH]c2ccccc2c1CN1CCN(c2ccccn2)CC1	–	-67	–	–
CCOC(=O)C1=C(C)NC(=O)CC1c1cc2c(cc1Br)OCO2 (configuration not stated)	–	-51	–	–
CC(=O)Oc1c(C)c2c3c(c1OC(C)=O)[C@@H](C)CC[C@@H]3[C@@H](C)C[C@H]2C=C(C)C	–	–	43	–
CN(C)c1ccc2nc3ccc(=[N+](C)C)cc-3sc2c1	–	-60	–	–
COc1ccc(-c2nc(N3CCN(S(=O)(=O)c4ccc(F)cc4)CC3)c3ccccc3n2)cc1	–	·	·	–
Cc1ccc(C(=O)NCCc2ccc(Cl)cc2)cc1-n1c(C)nc2cccnc21	–	·	–	–
COc1ccccc1NC(=O)C1CCN(C(=O)c2sc3nc[nH]c(=O)c3c2C)CC1	–	·	–	–
Cc1ccccc1NC(=S)NCC(c1cccnc1)N(C)C (configuration not stated)	–	–	–	–
CCC1Nc2ncnc(N3CCc4ccccc4C3)c2N(Cc2ccc(Br)cc2)C1=O (configuration not stated)	–	-83.8	–	–
OC(COc1ccccc1)CN1CCCCC1 (configuration not stated)	–	?	–	–
COc1ccc(Cl)cc1C(=O)NCCS(=O)(=O)N1CCN(c2ccccc2OC)CC1	–	·	–	–
Cc1ccc(Cl)cc1Nc1nc2ccccc2c2nncn12	–	·	–	–
Cc1cc(C)cc(NC(=O)[C@H](NC(=O)[C@@H]2Cc3ccccc3CN2)c2ccccc2)c1	–	-107.6	–	–
CN1C(C(=O)c2ccccc2)=C(NC(=O)c2ccc(F)cc2)c2ccccc2S1(=O)=O	–	·	–	–
O=C(NCc1cccc(Br)c1)c1ccc(-n2cnc3cccnc32)cc1	–	·	–	–
CCn1c(SCC(=O)N2CCCc3ccccc32)nnc1-c1cccs1	–	-68.0	–	–
Cc1ccc(NC(=O)CN2CC(C)SC2=NC2CCCCC2)cc1 (configuration not stated)	–	-96!	–	–
O=C(C[n+]1ccc(C(=O)c2ccccc2)cc1)Nc1cccc([N+](=O)[O-])c1	–	-94.7	–	·
Cc1cc(C)cc(C(=O)C[n+]2cccc(Br)c2)c1	–	·	·	·
COCCCNC(=S)NC1CC2CCCC(C1)N2Cc1cccs1 (configuration not stated)	–	–	–	–
COc1ccc(CNC(=O)c2ccc(N3CCCC3)c(NC(=O)NCc3ccc(F)cc3)c2)cc1	–	·	–	–
COc1ccc(/C=C2\CCCC3C2=NN(C(=O)c2ccco2)C3c2ccc(OC)c(OC)c2)cc1OC (configuration not stated)	–	–	–	–
SMILES	TRPML1 agonist	DRD3 antagonist	D3 ag	TRPML1 blocker
Clc1ccc(OCCN2CCCCC2)c(Cl)c1	–	-176	–	–
CC1(C)CC[C@]2(C(=O)O[C@@H]3O[C@H](CO)[C@@H](O)[C@H](O)[C@H]3O)CC[C@]3(C)C(=CCC4[C@@]5(C)CC[C@H](O[C@@H]6O[C@H](C(=O)O)[C@@H](O[C@H]7OC[C@@H](O)[C@@H](O)[C@@H]7O)[C@H](O)[C@H]6O)C(C)(C)C5CC[C@]43C)[C@@H]2C1 (some centres not stated)	–	–	–	–
CCOC(=O)c1oc2ccc(S(=O)(=O)Nc3ccc4c(c3)n(C)c(=O)n4C)cc2c1C	–	–	31.8	–
COc1ccc(C(CNC(=O)COc2ccc(C)cc2)N2CCCCC2)cc1 (configuration not stated)	–	·	–	–
O=C(NC1CCCC1)c1cnn2c1NC(=C1CC1)C=C2C(F)F	–	·	·	·
COc1ccc(C(CNC(=O)COc2ccc(Br)cc2F)N2CCCC2)cc1 (configuration not stated)	–	-76.2	–	–
CCn1c(C)nc2cc(-c3nnc(-c4c(-c5ccccc5)noc4C)o3)ccc21	–	–	41	–
O=C(/C=C/c1cccc(O)c1)c1cccnc1	–	–	–	–
COc1cc2c(cc1OC)C(c1cc(-c3cc(Cl)ccc3Cl)oc1C)=NCC2	–	·	·	·
Cc1ccc(Cl)cc1N1CCN(C(=O)CSc2nnc3n2C(C)(C)Cc2ccccc2-3)CC1	–	?	45.3	–
COc1cc2c3c(c1)C(C)=CC(C)(C)N3C(=O)C2=O	–	–	–	–
CCOc1ccccc1-c1noc(CCCC(=O)Nc2cccc(C(F)(F)F)c2)n1	–	·	–	–
CCN1CCN(c2nc(-c3ccccc3)c3ccccc3n2)CC1	–	-82	–	–
COc1ccccc1N1CCN(CCCNc2c(C)c(=O)n(C)c(=O)n2C)CC1	–	-57	–	–
CC(CC(=O)Nc1ccc2c(c1)c(=O)n(C)n2-c1cccs1)c1ccccc1 (configuration not stated)	–	-53	–	·
Cc1ccc(S(=O)(=O)N2CCN(c3nc(-c4cccs4)nc4cccnc34)CC2)cc1	–	·	·	·
CCCN(CCC)C(=O)Cn1c(=O)n(Cc2ccc(C(=O)NCCc3ccc(Cl)cc3)cc2)c(=O)c2ccccc21	–	·	–	–
COc1ccc(N2C(=O)c3ccccc3C2=O)cc1	–	–	–	–
Cc1nc(SCC(=O)N2CCCc3ccccc32)c2oc3ccccc3c2n1	–	–	34.2	–
c1ccc(N/N=C(\Cc2nc3ccccc3[nH]2)c2ccccc2)cc1	–	–	–	–
C1=CC2CC1CC2CN1CCN(c2ccccc2)CC1 (configuration not stated)	–	-54.4	–	–
CCN1C(=NCCc2ccc([N+](=O)[O-])cc2)N[C@@H](c2ccccc2)[C@H](C(=O)OC)[C@H]1C	–	?	–	–
Cn1nc(C(C)(C)C)c(NC(=O)c2cccs2)c1C(C)(C)C	78	–	–	–
CC1CCCCC1Nc1nc2ccc(Cl)cc2n2cnnc12 (configuration not stated)	–	–	35	–
O=C(NCc1cccnc1)c1ccc(-c2ccccc2[N+](=O)[O-])o1	–	-55.1	–	–
SMILES	TRPML1 agonist	DRD3 antagonist	D3 ag	TRPML1 blocker
CC(C)(C)n1ncc2c(=O)n(Cc3ccc(C#N)c(F)c3)cnc21	–	·	·	–
O=S(=O)(Nc1ccon1)c1ccc(F)c(F)c1	–	-81	–	–
O=C1C(Cc2ccccc2)Nc2ncnc(N3CCc4ccccc4C3)c2N1Cc1ccccc1 (configuration not stated)	–	–	–	–
CC(NC(=O)NC1CCCCC1)C(c1cccs1)N1CCN(c2ccccc2)CC1 (configuration not stated)	–	-55	–	–
CCSc1nnc(NC(=O)c2cnccn2)s1	–	-135.5	–	–
O=P(c1ccccc1)(c1ccccc1)N(c1ccccc1)c1ccccc1	–	-54	–	–
CCOC(=O)c1ccc(NC(=S)NNC(C)(C)C)cc1	–	-58.1	–	–
Cn1cc(CN2CCCC(C(=O)Nc3cccc(-c4cc5ccccc5[nH]4)c3)C2)cn1 (configuration not stated)	–	-68.4	–	–
CCOc1cccc(C(=O)N(Cc2ccc(C)o2)C2CCS(=O)(=O)C2)c1 (configuration not stated)	–	·	–	–
O=C(c1ccc(Br)o1)N1CCN(C/C=C/c2ccccc2)CC1	–	-69	–	–
CCCCC(=O)NC(c1ccc(N(CC)CC)cc1)c1ccc2cccnc2c1O (configuration not stated)	–	–	32	–
CCOC(=O)COc1cc2c(C(=O)OCC)c(C)oc2cc1Br	–	–	34.7	–
